{"source": "PubChem BioAssay AID431", "about": "(Sanford-Burnham Center for Chemical Genomics, 2006)", "note": "The campaign covered roughly 63,000 compounds. About 1,100 (1.7%) were called active. This excerpt belongs to a sample that is enriched for actives. Entries with a potency or affinity are not part of this list. A number with no mark means an inactive call.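 Rule for the calls: active = compounds whose percent cytotoxicity in the single-dose primary screen, scaled between solvent and toxic-drug controls, exceeds 50; inactive = the rest.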"}
{"experiment": "cytotoxicity in KRAS-transformed pancreatic duct cells, primary screen, cell-based, fluorescence, HTS (AID 431);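 note: 0% = DMSO solvent wells and 100% = doxorubicin-treated wells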", "conditions": "HPDE-C7K KRASV12 cells, Alamar Blue viability, 48 h; at 10 µM; stronger effect = higher value"}
{"smiles": "NC1=NC(c2ccccc2Cl)n2c(nc3ccccc32)N1", "note": "(configuration not stated)", "cytotoxicity": "0.6%"}
{"smiles": "CC1CCCCC1NC(=O)CN1CCN(Cc2ccccc2Cl)C1=O", "note": "(configuration not stated)", "cytotoxicity": "-7.1%"}
{"smiles": "Cn1cnc2c(N3CCCCC3)nccc21", "cytotoxicity": "3.7%"}
{"smiles": "COc1cccc(/C=N/n2c(CO)nc3ccccc32)c1OC", "cytotoxicity": "-4.1%"}
{"smiles": "CCn1c(Sc2nc(C)nc3scc(-c4cccs4)c23)n[nH]c1=O", "cytotoxicity": "-16.8%"}
{"smiles": "O=C(O)c1cc(-c2ccccc2)nc2ccccc12", "cytotoxicity": "2%"}
{"smiles": "CCOC(=O)Cc1nnc2c(Nc3ccc(Cl)cc3)nc3nonc3n12", "cytotoxicity": "70.2% (active)"}
{"smiles": "COc1cccc(OC)c1OCCCSc1nc(C)cc(=O)[nH]1", "cytotoxicity": "6.8%"}
{"smiles": "CCOC(=O)N1CCN(C(=O)Nc2ccc(Cl)cc2Cl)CC1", "cytotoxicity": "0.2%"}
{"smiles": "CCOC(=O)N1CCN(C(=O)c2cc(-c3ccc(OCC)cc3)nc3ccccc23)CC1", "cytotoxicity": "63.5% (active)"}
{"smiles": "Cc1ccc(NC(=O)NC2CCCCC2)cc1Cl", "cytotoxicity": "-4%"}
{"smiles": "O=C1N(CC(=O)N2CCc3ccccc32)CCN1Cc1ccccc1Cl", "cytotoxicity": "-7.2%"}
{"smiles": "O=C1C(=O)N(Cc2ccco2)C(c2cccc(Cl)c2)/C1=C(\\O)c1ccc2c(c1)OCCO2", "note": "(configuration not stated)", "cytotoxicity": "2.2%"}
{"smiles": "NC(=O)c1c(NC(NC(=O)c2ccco2)(C(F)(F)F)C(F)(F)F)sc2c1CCCC2", "cytotoxicity": "51.3% (active)"}
{"smiles": "CCN1CCc2c(C#N)c(N3CCOCC3)nc(NCc3ccccc3)c2C1", "cytotoxicity": "-1.3%"}
{"smiles": "CCOc1ccc(NC(=O)N2CCC(n3c(=O)[nH]c4ccccc43)CC2)cc1", "cytotoxicity": "-0.2%"}
{"smiles": "c1cnc(NCCNc2ncccn2)nc1", "cytotoxicity": "-5.3%"}
{"smiles": "CCCCc1nc(NCCNC(=O)c2ccco2)c(C#N)c2c1CSC(C)(C)C2", "cytotoxicity": "80.9% (active)"}
{"smiles": "COc1ccc(CNc2ccc(-c3ccc(OC)cc3)nn2)cc1", "cytotoxicity": "59.4% (active)"}
{"smiles": "O=C(Nn1c(C2CC2)nc2ccccc2c1=O)c1ccco1", "cytotoxicity": "-1.6%"}
{"smiles": "Cc1csc(NC(=O)c2nc3nc(C)cc(C)n3n2)n1", "cytotoxicity": "-16.1%"}
{"smiles": "CCOC(=O)c1[nH]c2ccc(OCC)cc2c1NC(=O)CN1CCN(c2ccccn2)CC1", "cytotoxicity": "0.9%"}
{"smiles": "CCCOC(=O)Nc1ccc(S(=O)(=O)Nn2cnnc2)cc1", "cytotoxicity": "5.7%"}
{"smiles": "CCOC(=O)CS(=O)(=O)c1nc(-c2ccccc2)cc(C(F)(F)F)n1", "cytotoxicity": "34.5%"}
{"smiles": "CCN(CC(=O)NC1CCCCC1)S(=O)(=O)c1ccc(Cl)cc1", "cytotoxicity": "-13.6%"}
{"smiles": "COCCn1c(N)c(C(=O)NCc2cccs2)c2nc3ccccc3nc21", "cytotoxicity": "9.2%"}
{"smiles": "COc1ccccc1C1c2c(oc3ccc(Cl)cc3c2=O)C(=O)N1c1cc(C)on1", "note": "(configuration not stated)", "cytotoxicity": "-23.6%"}
{"smiles": "CCc1noc(C)c1C(=O)Nc1sc(C(=O)N(C)C)c(C)c1C(=O)OC", "cytotoxicity": "2.3%"}
{"smiles": "O=C(Oc1cccc2cccnc12)c1cccc(-n2cnnn2)c1", "cytotoxicity": "23.3%"}
{"smiles": "COc1ccc(C(=O)CCN2CCCCCC2)cc1", "cytotoxicity": "-7.8%"}
{"smiles": "CCCCn1c(-c2nonc2NC(=O)c2ccccc2Cl)nc2ccccc21", "cytotoxicity": "53.9% (active)"}
{"smiles": "COc1ccc(NC(=O)N2CCCCC2)cc1", "cytotoxicity": "-3.1%"}
{"smiles": "COC(=O)c1ccc(CSc2nnc(Nc3ccccc3OC)s2)o1", "cytotoxicity": "44.9%"}
{"smiles": "CS(=O)(=O)N1CCc2cc(-c3csc(NC(=O)Cc4cccs4)n3)ccc21", "cytotoxicity": "2.8%"}
{"smiles": "CC1(C)Cc2c(C#N)c(N3CCN(C(=O)c4ccco4)CC3)nc(-c3ccco3)c2CS1", "cytotoxicity": "44.2%"}
{"smiles": "CC1(C)Cc2ccccc2-c2nc(NCCCO)n(-c3ccccc3)c(=O)c21", "cytotoxicity": "12.6%"}
{"smiles": "CCOC(=O)N1CCN(C(=O)C2CC(=O)N(c3ccc(OC)cc3)C2c2ccc(OC)cc2)CC1", "note": "(configuration not stated)", "cytotoxicity": "-8.1%"}
{"smiles": "COc1ccc(CN2CCN(S(=O)(=O)c3ccc(NC(C)=O)cc3)CC2)cc1OC", "cytotoxicity": "-2.4%"}
{"smiles": "CCOC(=O)c1c(NC(C)=O)no[n+]1[O-]", "cytotoxicity": "-10.4%"}
{"smiles": "COC(=O)c1nnn(-c2nc(N3CCCCC3)nc(N3CCCCC3)n2)c1C", "cytotoxicity": "-3.1%"}
{"smiles": "COc1ccc(OC)c(Nc2nc(-c3cccs3)cs2)c1", "cytotoxicity": "54.9% (active)"}
{"smiles": "C=CCn1cnc2c(c1=O)c1nc3ccccc3nc1n2-c1ccccc1", "cytotoxicity": "-1.9%"}
{"smiles": "CC(C)Cc1nc(N2CCN(C(=O)c3ccco3)CC2)c(C#N)c2c1CCC2", "cytotoxicity": "63.2% (active)"}
{"smiles": "CC1Cn2c(nnc2-c2cccc(N)c2)S1", "note": "(configuration not stated)", "cytotoxicity": "-6.4%"}
{"smiles": "CCCn1nc(NC(=O)c2cccs2)c2cc3cc(OC)ccc3nc21", "cytotoxicity": "-25.3%"}
{"smiles": "Cc1cc2nc(SCCN3CCCC3)[nH]c2cc1C", "cytotoxicity": "16.7%"}
{"smiles": "COc1ccc2c(c1OC)C(=O)N1c3ccccc3C(=O)N(c3ccc(F)cc3)C21", "note": "(configuration not stated)", "cytotoxicity": "12.3%"}
{"smiles": "Cc1cccc(OCC(=O)OCC(=O)c2c(N)n(C)c(=O)n(C)c2=O)c1", "cytotoxicity": "3%"}
{"smiles": "Cc1cccc(Nc2ccccc2C(=O)O)c1C", "cytotoxicity": "6%"}
{"smiles": "C=CCNC(=O)c1c(N)n(-c2cccc(S(N)(=O)=O)c2)c2nc3ccccc3nc12", "cytotoxicity": "8.3%"}
{"smiles": "O=C(O)c1[nH]c2ccc(Cl)cc2c1CC(=O)N1CCN(c2ccccc2)CC1", "cytotoxicity": "8%"}
{"smiles": "CC(C)C[C@H](N)c1nnc(S(=O)(=O)Cc2cccc(F)c2)o1", "cytotoxicity": "-7.4%"}
{"smiles": "O=C(Nc1ccc2oc(-c3ccccc3)nc2c1)c1cccnc1", "cytotoxicity": "34.5%"}
{"smiles": "O=C(CCc1ccccc1)Nc1ccc(NC(=O)c2ccco2)cc1", "cytotoxicity": "-8.3%"}
{"smiles": "Fc1cccc2sc(Nc3nnc(-c4ccccc4)o3)nc12", "cytotoxicity": "44.8%"}
{"smiles": "NC1=NC2(CCC(c3ccccc3)CC2)n2c(nc3ccccc32)N1", "note": "(configuration not stated)", "cytotoxicity": "68.7% (active)"}
{"smiles": "COc1ccc(-n2c(NC(=O)c3ccco3)c(C#N)c3nc4ccccc4nc32)cc1", "cytotoxicity": "9.7%"}
{"smiles": "COc1cc(C(=O)N2CCN(c3ccc(C)cc3C)CC2)cc(OC)c1OC", "cytotoxicity": "28.6%"}
{"smiles": "CC(C)c1ccc2oc(-c3ccc(N)cc3)nc2c1", "cytotoxicity": "-11.3%"}
{"smiles": "O=C(c1ccc(Cn2cc(Cl)cn2)cc1)N1CCN(c2ccccc2)CC1", "cytotoxicity": "4.2%"}
{"smiles": "CN(CC(=O)N1CCc2ccccc21)S(=O)(=O)c1ccc(Cl)cc1", "cytotoxicity": "1.1%"}
{"smiles": "CCOC(=O)c1cnn(-c2ccccc2)c1NC(=O)c1cccs1", "cytotoxicity": "0.1%"}
{"smiles": "O=C(Nc1ccc(Nc2ccccc2)cc1)c1ccc(Br)o1", "cytotoxicity": "93% (active)"}
{"smiles": "COc1ccccc1N=c1oc2cc(O)ccc2cc1C(=O)NCC1CCCO1", "note": "(configuration not stated)", "cytotoxicity": "7%"}
{"smiles": "CCOC(=O)N1CCN(Cc2nc3c(c(=O)[nH]c(=O)n3C)n2CCCc2ccccc2)CC1", "cytotoxicity": "-0.5%"}
{"smiles": "COc1cc(NC(=O)Nc2ccccc2OC)c(OC)cc1NC(=O)CN1CCCCC1", "cytotoxicity": "48.5%"}
{"smiles": "CCn1c2c(c3cc(Cl)ccc31)CCCC2=O", "cytotoxicity": "-6.2%"}
{"smiles": "O=C(c1ccc(Cl)cc1)N1CCCOC1", "cytotoxicity": "0.8%"}
{"smiles": "N#CC1=C2SCN(c3ccc(F)cc3)CN2C(=O)CC1c1cccc(F)c1", "note": "(configuration not stated)", "cytotoxicity": "1.2%"}
{"smiles": "Cc1ccc(-c2nc(NCCN3CCOCC3)c3ccccc3n2)cc1", "cytotoxicity": "40.5%"}
{"smiles": "CCCOc1ccc(N2C(=O)C3ON(c4ccccc4)C(c4ccc(O)c(OC)c4)C3C2=O)cc1", "note": "(configuration not stated)", "cytotoxicity": "81.7% (active)"}
{"smiles": "CCC(=O)Nc1ccc(NC(=O)c2cc3ccccc3o2)cc1", "cytotoxicity": "-17.1%"}
{"smiles": "CC(C)(O)C1=NOC(c2ccccc2)C1", "note": "(configuration not stated)", "cytotoxicity": "6.7%"}
{"smiles": "O=C(c1ccc(COc2ccccc2Cl)o1)N1CCN(Cc2ccc3c(c2)OCO3)CC1", "cytotoxicity": "65.1% (active)"}
{"smiles": "Cc1ccc(C(=O)NCCCC(=O)O)o1", "cytotoxicity": "-5%"}
{"smiles": "c1ccc(CNc2ncnc3c2cnn3-c2ccccc2)cc1", "cytotoxicity": "36%"}
{"smiles": "c1ccc(-c2oc3ncnc(NCCN4CCOCC4)c3c2-c2ccccc2)cc1", "cytotoxicity": "42%"}
{"smiles": "Clc1ccc(C2=Nn3c(nnc3-c3n[nH]c4c3CCC4)SC2)cc1Cl", "cytotoxicity": "71.9% (active)"}
{"smiles": "CCC(c1nnnn1C1CCCCC1)N1CCN(C2CCCC2)CC1", "note": "(configuration not stated)", "cytotoxicity": "3.5%"}
{"smiles": "COc1ccc(CCNc2ncnc3[nH]ncc23)cc1OC", "cytotoxicity": "-5.5%"}
{"smiles": "CCCCn1c(NC(C)=O)c(C#N)c2nc3ccccc3nc21", "cytotoxicity": "-0.1%"}
{"smiles": "COC(=O)c1ccccc1NC(=O)c1ccc(-c2ccccc2F)o1", "cytotoxicity": "90.9% (active)"}
{"smiles": "Cc1ccc(-n2nnc3c(SCC(=O)NCc4ccco4)ncnc32)cc1", "cytotoxicity": "8.5%"}
{"smiles": "O=C(c1ccncc1)N1CCN(C(=O)c2ccncc2)CC1", "cytotoxicity": "-16.4%"}
{"smiles": "CCOC(=O)c1ccc(N2CC(O)=C(c3nc4ccccc4c(=O)[nH]3)C2=N)cc1", "cytotoxicity": "51.4% (active)"}
{"smiles": "CCCCCOC(=O)c1ccc(NC(=O)c2ccco2)cc1", "cytotoxicity": "80.3% (active)"}
{"smiles": "CC(C)c1ccc2oc(-c3cc(N)ccc3O)nc2c1", "cytotoxicity": "51.5% (active)"}
{"smiles": "CCOC(=O)Cn1c(=O)n(Cc2ccco2)c(=O)c2ccc(C(=O)NCCc3ccccc3)cc21", "cytotoxicity": "7.3%"}
{"smiles": "Cc1occc1-c1nnc(SCC(=O)N2CCCc3ccccc32)n1Cc1ccco1", "cytotoxicity": "-3.2%"}
{"smiles": "C=CCNc1nc(-c2sc(NC(C)=O)nc2C)cs1", "cytotoxicity": "33%"}
{"smiles": "CCOC(=O)c1c(CN2CCN(C)CC2)n(C)c2cc(Br)c(OC)cc12", "cytotoxicity": "-8.5%"}
{"smiles": "COc1ccc(-c2csc(NC(C)=O)n2)cc1OC", "cytotoxicity": "10.2%"}
{"smiles": "CCN1C(=O)CS/C1=N\\c1nccs1", "cytotoxicity": "-4.6%"}
{"smiles": "COc1ccc(-n2nnc3c(=O)n(CC(=O)NCC4CCCO4)cnc32)cc1", "note": "(configuration not stated)", "cytotoxicity": "-5%"}
{"smiles": "O=C(Nc1ccc(-c2nc3ccccc3o2)cc1)C1CCCO1", "note": "(configuration not stated)", "cytotoxicity": "5.9%"}
{"smiles": "CC(=O)OC[C@H]1O[C@@H](n2ncc(=O)[nH]c2=O)[C@H](OC(C)=O)[C@@H]1OC(C)=O", "cytotoxicity": "54.7% (active)"}
{"smiles": "CCCS(=O)(=O)N1CCCC(C(=O)NCCc2ccc(Cl)cc2)C1", "note": "(configuration not stated)", "cytotoxicity": "-3.4%"}
